This is one part of a sample in which hits are shown more often than they occur.
SARS PLP yeast – blocks SARS-CoV papain-like protease in a yeast assay; S. cerevisiae expressing SARS-CoV PLpro, growth rescue; 330,000 compounds, 0.19% hits; AID 485353; Potency, µM (top dose mostly 32.9 µM), for the others: at the top dose activity, positive = growth rescue, hits mostly activators; note: potency is the fitted concentration of half-maximal effect; 0% is about no effect; nearly all actives have a fitted effect of over 55% in size
LmPK inhibitor – blocks Leishmania mexicana pyruvate kinase activity. Q27686. purified LmPK, Kinase-Glo ATP luminescence, 1 h. Potency, µM (highest dose often 57.5 µM), without a hit: at the highest dose activity change, negative = inhibition, hits mostly inhibitors. 290,000 compounds, 0.37% hits. AID 1721; active = well fitted curve in the direction sought with a large enough effect; an effect the other way counts as inactive or inconclusive; note: potency is the fitted concentration of half-maximal effect; % is set by controls: 0 for no effect and ±100 for the full control effect
Target sequence (Q27686 whole entry, looked up): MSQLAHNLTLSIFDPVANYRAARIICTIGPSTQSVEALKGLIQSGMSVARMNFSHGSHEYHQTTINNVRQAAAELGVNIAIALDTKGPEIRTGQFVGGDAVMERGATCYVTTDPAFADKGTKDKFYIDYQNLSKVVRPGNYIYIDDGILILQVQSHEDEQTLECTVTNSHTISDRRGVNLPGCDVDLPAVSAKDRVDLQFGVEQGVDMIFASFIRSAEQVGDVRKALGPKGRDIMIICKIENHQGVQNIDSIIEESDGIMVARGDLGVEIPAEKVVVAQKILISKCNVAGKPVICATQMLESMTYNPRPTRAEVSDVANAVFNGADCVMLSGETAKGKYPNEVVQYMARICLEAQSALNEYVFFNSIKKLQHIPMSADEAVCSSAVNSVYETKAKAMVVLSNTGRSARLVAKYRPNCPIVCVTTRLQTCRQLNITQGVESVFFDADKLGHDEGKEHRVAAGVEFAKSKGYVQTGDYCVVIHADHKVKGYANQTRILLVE
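Kinase-Glo luminescence read after 1 h RT reaction of 0.1 nM LmPK with 0.5 mM PEP and 0.1 mM ADP. Activity scaled between uninhibited and enzyme-free controls.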
Shiga toxin inh – Shiga toxin inhibition; Vero cells, Shiga toxin protein synthesis inhibition reporter; inhibition, % at 38.7 µM; 290,000 compounds, 9.2% hits; in the data active = inhibition mostly above about 28%, no sharp cut-off; inactive = mostly below about 43%; note: 0% is about no effect
CHX counter – counter-screen hit for Shiga toxin inhibitors, cycloheximide. cell reporter, cycloheximide protein synthesis inhibition counterscreen. 300,000 compounds, 12% hits. max response, %; in the data active = max response mostly above about 13%, no sharp cut-off; inactive = mostly below about 14%; note: read at 38.3 µM for the half of the compounds with a filed dose; 0% is about no effect
Tb PYK inh – T. brucei pyruvate kinase inhibition. TbPYK enzyme, Kinase-Glo Plus ATP luminescence, 45 min. Potency, µM (highest dose often 76.8 µM), for inactives: top-dose activity, negative = inhibition, actives largely listed as inhibitors. 410,000 compounds, 0.12% hits. AID 624173; active = well fitted curve in the direction sought with a large enough effect; an effect the other way counts as inactive or inconclusive; note: potency is the fitted concentration of half-maximal effect; % is set by controls: 0 for no effect and ±100 for the full control effect; nearly all actives have a fitted effect of over 50% in size
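Screened from lowest to highest concentration, compounds were pinned into TbPYK/substrate mixtures, and ADP (130 uM final) was added. Plates sat at room temperature for 45 min prior to Kinase-Glo Plus detection by luminescence.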
NS1 function inh – blocks influenza NS1 protein function | Potency, µM (highest dose often 46.1 µM), for the others: top-dose activity, positive = more growth | 270,000 compounds, 0.4% hits; note: potency is the fitted concentration of half-maximal effect; actives are rising curves; nearly all actives have a fitted effect of over 50% in size
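Read-out: OD600 growth recovery of NS1-expressing budding yeast. Cells grown overnight at 30C in -URA glucose medium, washed, resuspended and diluted 1:100 in 2% galactose assay medium, pH 6.0. Same strain lacking NS1 served as positive control.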
The depositor's hits bear a star; i = inactive; ? = inconclusive; / = no result given; + = active, no number; [ ] = another dose, or the depositor's remark. Unless noted, calls come from the whole dose curve.

SMILES	SARS PLP yeast	LmPK inhibitor	Shiga toxin inh	CHX counter	Tb PYK inh	NS1 function inh
COc1ccc(OC)c(NC(=O)c2ccc3c(c2)OCO3)c1	-5%	-1%	/	24*	0%	-16%
O=C(N/N=C\c1ccco1)Nc1cccc(Cl)c1	-6%	-3%	142*	80*	5%	-19%
O=C(NC(=S)/C(=C1\CCCCCN1)[N+](=O)[O-])c1ccccc1	-2%	/	/	/	-15%	/
CCOC(=O)C1(CCc2ccccc2)CCN(C(=O)C2CCCO2)CC1 (configuration not stated)	-3%	2%	3	13	6%	0%
CC(NC(=O)Cn1ncc2c3ccccc3n(Cc3ccc(F)cc3)c2c1=O)c1ccccc1 (configuration not stated)	/	/	/	/	0%	/
CC(=O)N1CCc2cc(S(=O)(=O)NC(Cc3ccccc3)C(=O)Nc3ccc(Cl)cc3)ccc21 (configuration not stated)	/	/	/	/	-13%	/
COc1ccc([C@]23Cc4cc(C#N)ccc4C(O2)C2=C(CC4(CCCCC4)OC2=O)O3)cc1	-2%[6.58 µM]	-11%[11.5 µM]	i	-2	/	?
Cc1ccc(S(=O)(=O)NN=Cc2ccco2)cc1	/	/	/	/	1%	/
COCCN1CCN(C(=O)c2cc(COc3ccc(Cl)cc3OC)on2)CC1	5%	-12%	94*	58*	-15%	-9%
COc1ccc(/C=N/NC(=O)c2ccccc2O)cc1Cn1cc([N+](=O)[O-])cn1	1%	0%	39	24*	2%	6%
COc1cc(NC(=O)c2noc3c2CCc2ccccc2-3)cc(OC)c1OC	/	/	/	/	2%	/
Oc1ccc(-c2cn3ccccc3n2)cc1	-2%	22µM*	25	23*	2%	-5%
COc1ccc(-c2c(N)cnc(C(=O)O)c2C)c(OCc2ccccc2)c1OC	/	/	/	/	-6%	/
CC(=O)Nc1ccc(/C(C)=N\NC(=O)c2ccc(-c3ccccc3)cc2)cc1	-1%	3%	7	12	/	18%
Cc1noc(C)c1S(=O)(=O)NC(=O)C1(C)CCN1C(=O)C1(c2ccc(Cl)cc2)CCC1 (configuration not stated)	/	/	/	/	2%	/
CN(CC(=O)Nc1ccc(Cl)c(Cl)c1)C(=O)/C=C/c1ccc(F)cc1	28%	4%	-15	-2	-3%	-17%
COc1ccc(NC(C)C(=O)Nc2ccc(C(C)(C)C)cc2)cc1Cl (configuration not stated)	-16%	2%	38	20*	1%	10%
c1ccc(CSc2nnc(-c3c[nH]c4ccccc34)o2)cc1	0%	11%	169*	48*	2%	-9%
O=C(Nc1ccc(F)cc1F)c1cc2nc3c(c(C(F)(F)F)n2n1)CCCC3	19%	-1%	24	26*	-8%	6%
COc1ccccc1N1CCN(C(=O)C2=CC=CN3CCS(=O)(=O)N=C23)CC1	-1%	/	/	/	1%	/
O=C(Cc1ccc(-c2ccccc2)cc1)N1CCOCC1	1%	1%	17	9	7%	-12%
CC(C)C(=O)Nc1cccc(NC(=O)c2cc3ccccc3o2)c1	-4%	-15%	42*	54*	0%	-35%
COc1ccccc1N1CCN(/N=C/c2cc(Br)ccc2F)CC1	27%	0%	22	16*	3%	-10%
COc1ccc(/C=C(\C#N)c2nc(-c3cc4c(ccc5ccccc54)oc3=O)cs2)cc1O	/	/	-4	-2	2%	/
COC(=O)C(Cc1c[nH]c2ccccc12)NC(=O)c1ccccc1Br (configuration not stated)	-8%	8%	54	8	3%	-13%
SMILES	SARS PLP yeast	LmPK inhibitor	Shiga toxin inh	CHX counter	Tb PYK inh	NS1 function inh
Cc1cc(OCC(=O)N(C(C)C)C(C)C)cc(C)c1Br	23%	2%	5	3	-10%	-16%
O=C(CC(SCc1ccco1)c1ccc(O)cc1)c1cccs1 (configuration not stated)	-7%	-18%	115*	37*	-4%	-96%
COc1cc(NS(=O)(=O)c2ccc(N/C=C\C(=O)c3ccc(F)cc3)cc2)nc(OC)n1	?	1%	94*	71*	-9%	16%
CN(Cc1ccccc1F)C(=O)CN1c2cccc3cccc(c23)S1(=O)=O	-13%	/	/	/	2%	/
CCCCCCC1(C)NC(=S)N(c2ccccc2)N1 (configuration not stated)	-3%	22%[11.5 µM]	3	7	-14%	/
Oc1ccc(NCc2cccc(OCc3ccccc3)c2)cc1	-1%	1%	47	22*	?	7%
O=C(CCl)Nc1cccc(-c2cnc3ccccc3n2)c1	?	-3%	72*	46*	-2%	-74%
CCN(CC)c1cc(C)c2cc(NC(=O)c3cccs3)ccc2n1	7%	6%	40	23*	1%	/
COc1ccc(C(=O)CCC(=O)Nc2ccccc2C)cc1	/	/	/	/	3%	/
Cc1nc(NC(=O)C2CC3CCCC(C2)C3=O)sc1C (configuration not stated)	4%	3%	+	47*	-7%	5%
O=C(NC(=S)NNS(=O)(=O)c1ccc(Cl)cc1)c1cccnc1	1%	-1%	-3	-2	-7%	-4%
Cc1cc(/C=C2/NC(=O)NC2=O)c(C)n1-c1ccccn1	-17%	3%	19	19*	-12%	1%
COc1ccc(Oc2cnn(-c3ccccc3)c(=O)c2Br)cc1	-1%	1%	9	5	2%	-3%
COc1ccc(-c2cn(CC3CCCCC3)nn2)cc1	-4%	3%	17*	16*	-5%	-16%
CC(=O)[C@@]1(O)CC[C@@H]2[C@@H]3CCC4=CC(=O)CC[C@]4(C)[C@]3(F)[C@@H](O)C[C@@]21C	/	/	/	/	0%	/
Cc1[nH]n(-c2ccc([N+](=O)[O-])cc2)c(=O)c1C=NCCN1CCN(C(=O)c2ccccc2)CC1	-9%[6.58 µM]	28µM*	-13	-4	-18%	-1%
Nc1nnc(SCCCOc2ccc(F)cc2)s1	0%	-8%	-23	-2	1%	6%
O=C(N/N=C/c1ccc(-c2ccccc2)o1)c1ccccc1O	-2%	-1%	40*	16	-2%	2%
COc1ccc(C(=O)Nc2sc3c(c2C(N)=O)CCCC3)cc1OC	/	/	60*	42*	/	/
Cc1ccc(CNC(=O)c2ccc(Cn3cc(-c4ccc(C)cc4)nc3-c3ccncc3)cc2)cc1	-9%	-2%	42*	41*	-2%	10%
COc1ccc(C(=O)Nc2cnc(NC(=O)c3cccs3)cc2C)cc1	-2%	-6%	60	46*	1%	-18%
Cc1[nH]c2ccccc2c1/C=N/NC(=O)c1ccc(N)cc1	0%	0%	6	20	-5%	6%
CCn1nc(C(=O)Nc2ccc3c(c2)OCCO3)c2ccccc2c1=O	/	/	/	/	4%	/
Cc1cc(NS(=O)(=O)c2ccc(NC(=O)COc3ccccc3Br)cc2)no1	/	/	/	/	-1%	/
O=C(CSc1ncnc2ccccc12)NCc1ccco1	?	-5%	-4	1	5%	-12%

Source: PubChem BioAssay
